For 25 compounds, Potency results are on record in PubChem BioAssay (Tox21).

Test [1] deals with Luciferin 4-monooxygenase (Photinus pyralis) (UniProt P08659). Kind of test: qHTS assay to identify small molecule inhibitors of firefly luciferase (AID 1224835). Further: nearly all actives have a fitted effect of over 25% in size. Further: potency means the concentration at half of the fitted maximal effect. The essentials:
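Quantitative HTS format; KM concentrations of both substrates. Purified P. pyralis FLuc activity quantified from luminescence images.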
A general note: Quantitative high-throughput screening tests each substance at several concentrations.

Test [2] in a line: qHTS assay to identify small molecule agonists of the constitutive androstane receptor (CAR) signaling pathway - cell viability counter screen (AID 1224836). Further: series mostly up to about 92 µM; nearly all actives have a fitted effect of over 45% in size. The method in brief: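 Using CellTiter-Fluor, viability of HepG2 cells harbouring hCAR and CYP2B6-2.2kb was measured following 23 h incubation with a 15-concentration compound series plus PK11195 (0.75 uM final).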
Test [3] is described as follows: qHTS assay to identify small molecule antagonists of the constitutive androstane receptor (CAR) signaling pathway - cell viability counter screen (AID 1224837). Further: series mostly up to about 92 µM; nearly all actives have a fitted effect of over 45% in size. The essentials: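 HepG2 cells stably expressing hCAR and a CYP2B6-2.2kb reporter were plated and pre-incubated 4 hr at 37 C/5% CO2, then given compounds at 15 concentrations plus 50 nM CITCO (final). After 23 hr, viability was read by CellTiter-Fluor fluorescence.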

In test [4] the target is Nuclear receptor subfamily 1 group I member 3 (Homo sapiens) (UniProt Q14994). Description: qHTS assay to identify small molecule antagonists of the constitutive androstane receptor (CAR) signaling pathway (AID 1224838). Further: nearly all actives have a fitted effect of over 40% in size. Further: potency means the concentration at half of the fitted maximal effect. The method in brief:
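HepG2 cells stably co-transfected with hCAR and a CYP2B6-2.2kb luciferase reporter were seeded 4 h before compound addition at 15 concentrations. Cells were stimulated with 50 nM CITCO (final) for 24 h at 37 C; luciferase luminescence was then read.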

Test [5] has the same target. Kind of test: qHTS assay to identify small molecule agonists of the constitutive androstane receptor (CAR) signaling pathway (AID 1224839). Further: nearly all actives have a fitted effect of over 15% in size. Further: potency means the concentration at half of the fitted maximal effect. The essentials: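 Double-stable HepG2 cells (hCAR, CYP2B6-2.2kb) seeded 4 h before compound addition. Exposure 24 h with 0.75 uM PK11195 final. Luciferase detected by ONE-Glo.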
The nature of test [6]: qHTS assay to identify small molecule antagonists of the estrogen related receptor signaling pathway with the pleiotropic PPARgamma coactivator (PGC) from Tox21 10K library - cell viability counter screen (AID 1224840; active means well fitted cell-killing curve with a large enough effect in the repeat runs, not every such curve was filed as active; further: nearly all actives have a fitted effect of over 40% in size; further: potency means the concentration at half of the fitted maximal effect). The method in brief: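 PGC/ERR cells were seeded at 2,000 cells/well and left 6 hours at 37 C/5% CO2 before pin-tool addition of compounds in DMSO. After 17.5 hours at 37 C, CellTiter-Fluor was added and fluorescence read 30 minutes later.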

Test [7] in a line: qHTS assay to identify small molecule antagonists of the estrogen related receptor (ERR) signaling pathway from Tox21 library - cell viability counter screen (AID 1224834). Further: nearly all actives have a fitted effect of over 30% in size. The method in brief:
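ERR reporter cells were plated 6 h before compound addition, then exposed to test compounds in DMSO for 17.5 h at 37 C. Viability was read as CellTiter-Fluor fluorescence after a 30-minute incubation at 37 C.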

The nature of test [8]: qHTS assay to identify small molecule antagonists of the estrogen related receptor signaling pathway with the pleiotropic PPARgamma coactivator (PGC) from Tox21 10K library (AID 1224841; call rule not given here; further: actives are mostly falling curves and most rising ones were filed inactive; nearly all actives have a fitted effect of over 50% in size; further: potency means the concentration at half of the fitted maximal effect). The essentials: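 PGC/ERR reporter cells were seeded at 2,000 cells/well and held 6 hours at 37 C/5% CO2 before pin-tool addition of compounds in DMSO. After 18 hours at 37 C, One-Glo was added and luminescence read after 30 minutes at room temperature.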

Test [9] is described as follows: qHTS assay to identify small molecule agonists of the estrogen related receptor signaling pathway with the pleiotropic PPARgamma coactivator (PGC) from Tox21 10K library (AID 1224842). Further: nearly all actives have a fitted effect of over 15% in size. Further: potency means the concentration at half of the fitted maximal effect. The essentials:
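PGC/ERR reporter cells (NTP line) were seeded 2,000 per well, rested 6 h at 37 C/5% CO2, then pin-dosed with compounds in DMSO for 18 h at 37 C; luciferase read by One-Glo luminescence after 30 min at room temperature.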

Values joined by “and” are separate entries in the source; they are usually repeats but may differ in a detail not shown here. Equal entries are not always repeated. Records with an inconclusive call do not appear. More than one record can exist for a structure, and the calls need not agree. Active and inactive are the calls of the source. Unless noted, the call rests on the fitted dose curve; in most records, active means well fitted curve in the direction sought with a large enough effect in the repeat runs; inconclusive means weak or mixed curves; inactive means no such curve, though single readings can be large; an effect the other way counts as inactive or inconclusive.

Luciferin 4-monooxygenase (Photinus pyralis), sequence (P08659 whole entry, looked up): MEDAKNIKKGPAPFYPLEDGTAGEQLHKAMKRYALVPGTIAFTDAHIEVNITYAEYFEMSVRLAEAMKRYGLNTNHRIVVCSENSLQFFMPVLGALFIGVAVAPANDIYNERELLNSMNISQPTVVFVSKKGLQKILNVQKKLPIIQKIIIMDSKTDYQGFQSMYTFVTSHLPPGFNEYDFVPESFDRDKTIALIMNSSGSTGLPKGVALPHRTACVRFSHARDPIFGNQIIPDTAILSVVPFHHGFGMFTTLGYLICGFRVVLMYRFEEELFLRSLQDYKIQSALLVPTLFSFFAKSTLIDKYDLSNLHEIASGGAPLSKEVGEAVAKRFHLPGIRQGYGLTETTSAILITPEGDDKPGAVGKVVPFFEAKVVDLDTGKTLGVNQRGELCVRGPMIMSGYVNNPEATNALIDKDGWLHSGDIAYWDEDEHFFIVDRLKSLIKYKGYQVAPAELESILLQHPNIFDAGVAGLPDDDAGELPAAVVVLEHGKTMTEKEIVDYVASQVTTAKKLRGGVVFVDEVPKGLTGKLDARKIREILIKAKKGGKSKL
Nuclear receptor subfamily 1 group I member 3 (Homo sapiens), sequence (Q14994 whole entry, looked up): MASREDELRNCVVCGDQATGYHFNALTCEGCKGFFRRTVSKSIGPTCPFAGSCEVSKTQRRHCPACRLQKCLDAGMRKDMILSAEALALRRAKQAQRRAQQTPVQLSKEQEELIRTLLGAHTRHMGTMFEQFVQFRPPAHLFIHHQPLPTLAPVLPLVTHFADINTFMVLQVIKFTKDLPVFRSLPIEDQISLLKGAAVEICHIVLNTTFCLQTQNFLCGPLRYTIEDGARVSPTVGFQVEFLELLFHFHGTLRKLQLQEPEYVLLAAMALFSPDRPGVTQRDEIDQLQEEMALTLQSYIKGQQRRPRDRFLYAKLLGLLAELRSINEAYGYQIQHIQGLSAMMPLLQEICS

Turning to `NC(=O)c1ccc([N+](=O)[O-])cc1Cl`, the Potency entry in [1], in [2], in test [3], in [4], in test [5] and in test [6] was “inactive” throughout.

Consider `CCCCCCCCOc1ccc(C(=O)c2ccccc2)c(O)c1`, for which the Potency entry in test [7], in test [1], in test [2], in [3], in test [5] and in test [6] was “inactive” each time. In addition, the Potency result in test [8] and in [9] was “inactive” throughout. Further, the Potency in test [4] was 7.5 µM (active).

Turning to `C=C(C)C(N)=O`, the Potency result in [7], in test [1], in test [2], in [3], in test [4] and in [5] was “inactive” throughout. Also, the Potency result in test [6], in test [8] and in test [9] was “inactive” throughout.

For the compound `C=CC(=O)NC(C)(C)CS(=O)(=O)O`, the Potency result in test [1], in test [2], in test [3], in test [4], in test [5] and in [6] was “inactive” in each case.

Consider `CCc1cc(C(N)=S)ccn1`, for which the Potency result in [7], in [2], in test [3] and in [6] was “inactive” in each case.

Regarding `C1CNCCN1`, the Potency entry in test [1], in [2], in test [3], in [4], in test [5] and in test [6] was “inactive” in each case.

`C[C@]12CC[C@@H]3c4ccc(O)cc4CC[C@H]3[C@@H]1CCC2=O`: the Potency entry in [7], in test [2], in [3] and in [6] was “inactive” each time.

Regarding `O=C(O)CCCCC1CCSS1` (centres undefined), the Potency result in test [7], in [1], in test [2], in test [3], in [6] and in [8] was “inactive” throughout. In addition, the Potency entry in test [9] is “inactive”.

`Oc1cccc(O)c1`: the Potency entry in [7], in test [1], in test [2], in test [3], in test [6] and in [9] was “inactive” throughout. Besides, the Potency in [8] was 18.8 nM (active) and inactive.

As to `Cc1ccc(O)c(-n2nc3ccccc3n2)c1`, the Potency result in [7], in test [2], in [3], in test [4], in test [6] and in [8] was “inactive” throughout. Further, the Potency in test [1] is 2.5 µM (active) and 1.59 µM (active) and 3.09 µM (active); in [5], 24.1 µM (active) and 21.7 µM (active) and 8.41 µM (active); in test [9] it was 27.1 µM (active) and 8.63 µM (active) and 11.9 µM (active).

As to `C[C@]12C[C@H](O)[C@H]3[C@@H](CCC4=CC(=O)CC[C@@]43C)[C@@H]1CC[C@@H]2C(=O)CO`, the Potency entry in test [1], in [2], in [3], in test [4], in test [5] and in test [6] was “inactive” each time.

Consider `COc1cc2c(c(OC)c1OC)-c1ccc(OC)c(=O)cc1[C@@H](NC(C)=O)CC2`, for which the Potency result in test [7], in test [1] and in [2] was “inactive” each time. Moreover, in test [6], the Potency is 2.4 µM (active) and inactive.

Consider `Cc1c(N(C)CS(=O)(=O)O)c(=O)n(-c2ccccc2)n1C`, for which the Potency entry in test [1], in test [2], in test [3], in test [4], in test [5] and in test [6] was “inactive” in each case.

With `COCC(C)N` (centres undefined), the Potency entry in test [1], in [2], in test [3], in test [4], in test [5] and in test [6] was “inactive” in each case.

For the compound `Cc1cnc(NC(=O)C2=C(O)c3ccccc3S(=O)(=O)N2C)s1`, the Potency entry in test [7], in [2], in test [3] and in test [6] was “inactive” throughout. Also, the Potency in test [1] was 31.8 µM (active) and 22.4 µM (active) and 34.7 µM (active).

`CCCCOCCOCCSC#N`: the Potency entry in [1], in test [2], in test [3], in [4], in test [5] and in test [6] was “inactive” each time.

With `OC[C@@H](O)[C@@H](O)[C@H](O)[C@H](O)CO`, the Potency result in test [7], in test [1], in [2], in [3], in test [6] and in [8] was “inactive” each time. Moreover, the Potency result in [9] is “inactive”.

With `CC(=O)/C=C/C1=C(C)CCCC1(C)C`, the Potency result in test [7], in [1], in test [2], in test [3] and in test [6] was “inactive” throughout.

For the compound `COC(=O)c1ccc(C=O)cc1`, the Potency entry in test [1], in [2], in test [3], in test [4], in test [5] and in test [6] was “inactive” throughout. Besides, the Potency entry in [8] and in test [9] was “inactive” throughout.

Consider `N[C@@H](Cc1c[nH]c2ccccc12)C(=O)O`, for which the Potency entry in test [1], in test [2], in [3] and in test [6] was “inactive” in each case.

As for `C#C[C@]1(O)CC[C@H]2[C@@H]3CCC4=CC(=O)CC[C@@H]4[C@H]3CC[C@@]21CC`, the Potency entry in test [1], in test [2], in [3] and in test [6] was “inactive” in each case.

In the case of `COc1ccccc1O`, the Potency result in test [1], in [2], in test [3], in test [4], in test [5] and in test [6] was “inactive” each time.

Turning to `CC(C)(C)NCC(O)c1ccc(O)c(CO)c1` (centres undefined), the Potency result in test [1], in test [2], in test [3], in [4], in [5] and in test [6] was “inactive” in each case.

Take `CCCCCCCCCCCCCC(=O)OC(C)C`: the Potency result in test [1], in test [2], in test [3] and in test [6] was “inactive” in each case.

For `NC(=O)NO`, the Potency result in test [1], in [2], in [3], in [4] and in test [6] was “inactive” in each case.
